Source: PubChem BioAssay (NCATS)
Records with an inconclusive call do not appear. Where a call stands in place of a potency, no number is given. Active and inactive are the calls of the source. The call rests on the fitted dose curve; in most records, active means well fitted curve in the direction sought with a large enough effect; inconclusive means small, poorly fitted or top-dose-only effect, or another doubt; inactive means no such curve, though single readings can be large; an effect the other way counts as inactive or inconclusive.

Assays:
[1] = qHTS of pediatric cancer cell lines to identify multiple opportunities for drug repurposing: Primary screen for Saos-2 cells (AID 1347097); further: nearly all actives have a fitted effect of over 40% in size
In short: (§1)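 Cells plated at 500-1,000/well in growth medium, compounds added after 5 h. MIPE tested at 11 points (from 0.78 nM), NPC at 8 points (from 0.59 nM). CellTiter-Glo luminescence after 48 h; concentration-response curves from primary screen.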

[2] = qHTS of pediatric cancer cell lines to identify multiple opportunities for drug repurposing: Primary screen for SK-N-SH cells (AID 1347098);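 further: DMSO served as neutral control and bortezomib at 2.3 µM as positive control; nearly all actives have a fitted effect of over 65% in size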
In short: (§2)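 Cells (500-1,000/well) rested 5 h, then received compounds for 48 h; metabolically active cells were measured by CellTiter-Glo luminescence. Final concentrations spanned up to 46 µM (MIPE, 11-point) or 0.59 nM-46 µM (NPC, 8-point) in primary screens, 11-point in follow-ups.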

[3] = qHTS of pediatric cancer cell lines to identify multiple opportunities for drug repurposing: Primary screen for NB1643 cells (AID 1347099); further: nearly all actives have a fitted effect of over 50% in size
In short: as §1

[4] = qHTS of pediatric cancer cell lines to identify multiple opportunities for drug repurposing: Primary screen for LAN-5 cells (AID 1347100); further: potency means the concentration at half of the fitted maximal effect
In short: as §2

[5] = qHTS of pediatric cancer cell lines to identify multiple opportunities for drug repurposing: Primary screen for BT-12 cells (AID 1347101); further: nearly all actives have a fitted effect of over 25% in size
In short: as §2

[6] = qHTS of pediatric cancer cell lines to identify multiple opportunities for drug repurposing: Primary screen for Rh18 cells (AID 1347102); further: nearly all actives have a fitted effect of over 65% in size
In short: as §2

[7] = qHTS of pediatric cancer cell lines to identify multiple opportunities for drug repurposing: Primary screen for OHS-50 cells (AID 1347103); further: nearly all actives have a fitted effect of over 40% in size
In short: as §2

[8] = qHTS of pediatric cancer cell lines to identify multiple opportunities for drug repurposing: Primary screen for RD cells (AID 1347104); further: nearly all actives have a fitted effect of over 55% in size
In short: as §1

[9] = qHTS of pediatric cancer cell lines to identify multiple opportunities for drug repurposing: Primary screen for control Hh wild type fibroblast cells (AID 1347106);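 further: series mostly up to about 46 µM; a drop in luminescence marks cytotoxicity and a rise apparent proliferation; nearly all actives have a fitted effect of over 55% in size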
In short: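 Cells (500-1,000/well) in growth media were settled 5 h at 37 degrees C, then given compounds for 48 h. Viability was read as CellTiter-Glo luminescence. Primary runs used MIPE at 11 points (0.78 nM-46 µM) and NPC at 8 points (0.59 nM-46 µM); follow-ups used 11 points.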

[10] = qHTS of pediatric cancer cell lines to identify multiple opportunities for drug repurposing: Primary screen for MG 63 (6-TG R) cells (AID 1347105); further: nearly all actives have a fitted effect of over 50% in size
In short: as §1

| SMILES | Potency [1] | Potency [2] | Potency [3] | Potency [4] | Potency [5] | Potency [6] | Potency [7] | Potency [8] | outcome [9] | Potency [10] |
| --- | --- | --- | --- | --- | --- | --- | --- | --- | --- | --- |
| Nc1nc(N)nc(NC2CC2)n1 | inactive | inactive | inactive | inactive | inactive | inactive | inactive | inactive | inactive | – |
| CN1C(=O)NC(=O)C(C)(C2=CCCCC2)C1=O (configuration not stated) | inactive | inactive | inactive | inactive | inactive | inactive | inactive | inactive | inactive | inactive |
| COc1ccc2c3c1O[C@H]1[C@H](O)CC[C@H]4[C@@H](C2)N(C)CC[C@@]341 | inactive | inactive | inactive | inactive | inactive | inactive | inactive | inactive | – | – |
| CCCOC(=O)c1cncn1C(C)c1ccccc1 (configuration not stated) | inactive | inactive | inactive | inactive | inactive | inactive | inactive | inactive | inactive | inactive |
| C[C@H](N)C(=O)c1ccccc1 | inactive | inactive | inactive | inactive | inactive | inactive | inactive | inactive | inactive | inactive |
| NCCc1ccc(O)cc1 | inactive | inactive | inactive | inactive | inactive | inactive | inactive | inactive | – | inactive |
| CNCC(=O)c1ccc(O)c(O)c1 | inactive | inactive | inactive | inactive | inactive | inactive | inactive | inactive | – | inactive |
| CC[N+]1(CC)CCC(OC(=O)C(O)(c2ccccc2)c2ccccc2)C1 (configuration not stated) | inactive | inactive | inactive | inactive | inactive | inactive | inactive | inactive | – | inactive |
| C=C(C)[C@H]1CN[C@H](C(=O)O)[C@H]1CC(=O)O | inactive | inactive | inactive | inactive | inactive | inactive | inactive | inactive | – | inactive |
| CCC(C)C(C)(COC(N)=O)COC(N)=O (configuration not stated) | inactive | inactive | inactive | inactive | inactive | inactive | inactive | inactive | inactive | inactive |
| CCOC(=O)CC(SP(=S)(OC)OC)C(=O)OCC (configuration not stated) | inactive | inactive | inactive | inactive | inactive | inactive | inactive | inactive | – | – |
| CCN(CCO)CCn1c(Cc2ccccc2)nc2c1c(=O)n(C)c(=O)n2C | inactive | inactive | inactive | inactive | inactive | inactive | inactive | inactive | inactive | inactive |
| COC(=O)[C@@H](N)CCCN/C(N)=N/[N+](=O)[O-] | inactive | inactive | inactive | inactive | inactive | inactive | inactive | inactive | inactive | inactive |
| COC(=O)C(Cl)C(=O)OC | inactive | inactive | inactive | inactive | inactive | inactive | inactive | inactive | inactive | inactive |
| Clc1ccccc1N1CCNCC1 | inactive | inactive | inactive | inactive | inactive | inactive | inactive | inactive | inactive | inactive |
| Nc1ccc([As](=O)(O)O)cc1 | inactive | inactive | inactive | inactive | inactive | inactive | inactive | inactive | – | – |
| C=CCN1C[C@H](C)N([C@H](c2ccc(C(=O)N(CC)CC)cc2)c2cccc(OC)c2)C[C@H]1C | inactive | inactive | inactive | inactive | inactive | inactive | inactive | inactive | inactive | inactive |
| CC(=O)C1CCOC1=O (configuration not stated) | inactive | inactive | inactive | inactive | inactive | inactive | inactive | inactive | inactive | inactive |
| NC1=NC(=O)C(c2ccccc2)O1 (configuration not stated) | inactive | inactive | inactive | inactive | inactive | inactive | inactive | inactive | – | inactive |
| Nc1ccccc1 | inactive | inactive | inactive | inactive | inactive | inactive | inactive | inactive | – | – |
| C=CCC1([C@H](C)CCC)C(=O)NC(=O)NC1=O | inactive | inactive | inactive | inactive | inactive | inactive | inactive | inactive | – | inactive |
| O=C(O)c1ccc(=O)[nH]c1 | inactive | inactive | inactive | inactive | inactive | inactive | inactive | inactive | inactive | inactive |
| CCC1(CC)C(=O)C=CNC1=O | inactive | inactive | inactive | inactive | inactive | inactive | inactive | inactive | – | inactive |
| COc1ccc2c(c1OC)C(=O)O[C@H]2[C@@H]1c2cc3c(cc2CCN1C)OCO3 | inactive | inactive | inactive | inactive | inactive | inactive | inactive | inactive | – | inactive |
| CN1C(=O)COc2c(C(=O)NC3CN4CCC3CC4)cc(Cl)cc21 (configuration not stated) | inactive | inactive | inactive | inactive | inactive | inactive | inactive | inactive | – | – |

| SMILES | Potency [1] | Potency [2] | Potency [3] | Potency [4] | Potency [5] | Potency [6] | Potency [7] | Potency [8] | outcome [9] | Potency [10] |
| --- | --- | --- | --- | --- | --- | --- | --- | --- | --- | --- |
| COP(=S)(OC)Oc1ccc(SC)c(C)c1 | inactive | inactive | inactive | inactive | inactive | inactive | inactive | inactive | – | – |
| CCN[C@@H](C)Cc1cccc(C(F)(F)F)c1 | inactive | inactive | inactive | inactive | inactive | inactive | inactive | inactive | inactive | – |
| CC(C(=O)c1ccccc1)N(C)C (configuration not stated) | inactive | inactive | inactive | inactive | inactive | inactive | inactive | inactive | inactive | inactive |
| C[N+]1(CCF)[C@@H]2CC[C@H]1CC(OC(=O)C(O)(c1ccccc1)c1ccccc1)C2 (some centres not stated) | inactive | inactive | inactive | inactive | inactive | inactive | inactive | inactive | inactive | inactive |
| O=c1[nH]c2ccccc2n1C1CCNCC1 | inactive | inactive | inactive | inactive | inactive | inactive | inactive | inactive | inactive | inactive |
| NC(=O)c1cc([N+](=O)[O-])cc([N+](=O)[O-])c1 | inactive | inactive | inactive | inactive | inactive | inactive | inactive | inactive | inactive | inactive |
| CCN[C@@H](C)Cc1ccccc1 | inactive | inactive | inactive | inactive | inactive | inactive | inactive | inactive | inactive | inactive |
| CC(C)NC(C)C | inactive | inactive | inactive | inactive | inactive | inactive | inactive | inactive | inactive | inactive |
| NC(=O)CS(=O)C(c1ccccc1)c1ccccc1 (configuration not stated) | inactive | inactive | inactive | inactive | inactive | inactive | inactive | inactive | inactive | inactive |
| CC(C)N(CCC(C(N)=O)(c1ccccc1)c1ccccn1)C(C)C (configuration not stated) | inactive | inactive | inactive | inactive | inactive | inactive | inactive | inactive | – | – |
| COP(=S)(OC)Oc1cc(Cl)c(Cl)cc1Cl | inactive | inactive | inactive | inactive | inactive | inactive | inactive | inactive | – | – |
| O=C1c2ccccc2C(=O)c2ccccc21 | inactive | inactive | inactive | inactive | inactive | inactive | inactive | inactive | inactive | inactive |
| O=c1[nH]oc2c1CCNC2 | inactive | inactive | inactive | inactive | inactive | inactive | inactive | inactive | inactive | inactive |
| O=c1oc2ccccc2c(O)c1Cc1c(O)c2ccccc2oc1=O | inactive | inactive | inactive | inactive | inactive | inactive | inactive | inactive | – | inactive |
| ClCCN1CCCC1 | inactive | inactive | – | inactive | inactive | inactive | inactive | inactive | – | – |
| CNC(C)(C)Cc1ccccc1 | inactive | inactive | – | inactive | inactive | inactive | inactive | inactive | – | – |
| O=C(O)CCCc1ccc(N(CCCl)CCCl)cc1 | inactive | inactive | – | 9.44 µM (active) | inactive | inactive | – | inactive | inactive | inactive |
| C[C@@H](N)[C@@H](O)c1ccccc1 | inactive | inactive | – | inactive | inactive | inactive | inactive | inactive | inactive | inactive |
| C[C@]12CCC(=O)C=C1CC[C@@H]1[C@@H]2CC[C@]2(C)C(=O)CC[C@@H]12 | inactive | inactive | inactive | inactive | inactive | inactive | – | inactive | inactive | – |
| O=P1(N(CCCl)CCCl)NCCCO1 (configuration not stated) | inactive | inactive | – | inactive | inactive | inactive | inactive | inactive | – | inactive |
| CC(C)(N)Cc1ccccc1Cl | inactive | inactive | – | inactive | inactive | inactive | inactive | inactive | inactive | – |
| CC(NC(C)(C)C)C(=O)c1cccc(Cl)c1 (configuration not stated) | inactive | inactive | – | inactive | inactive | inactive | inactive | inactive | inactive | – |
| Clc1cccc(SC2CCNCC2)n1 | inactive | inactive | – | inactive | inactive | inactive | inactive | inactive | inactive | inactive |
| c1ccc(CN2CCNCC2)cc1 | inactive | inactive | – | inactive | inactive | inactive | inactive | inactive | – | – |
